Test results from ChEMBL document CHEMBL4513216, “Probing the Open Global Health Chemical Diversity Library for Multistage-Active Starting Points for Next-Generation Antimalarials” (ACS Infect Dis, 2020).
The campaign covered roughly 68,000 compounds. About 2,700 (4%) showed an effect of 50% or more. Shown is part of a subset that was picked to be rich in strong results.

system: Plasmodium berghei; assay: Screen against P. berghei liver stage (PbLuc), transformed with Luciferase, at 2uM; type: functional, HepG2; details: tested at 2 uM

Question: Which INHIBITION does the source give for CC(C)N1[C@H](Cn2cncn2)C[C@@H]2CN(Cc3cccs3)CC[C@@H]21 here?
Answer: The INHIBITION was 13.25%.

Question: O=C(C1CNCCO1)N1CCC(c2cc(N3CCCC3)ncn2)CC1 (stereo not drawn) was tested. Which INHIBITION did it give?
Answer: The INHIBITION was 37.15%.

Question: For CCCc1nc2c(c(C)c(C)n2Cc2ccccn2)c(N)c1CC, which INHIBITION is on record?
Answer: Its INHIBITION is -17.84%.

Question: With Cc1noc(C2CCN(C(=O)c3ccc(C(F)(F)F)nc3)CC2)n1 as the compound, how does the INHIBITION read?
Answer: Its INHIBITION is 5.05%.

Question: CCOCC1CN(c2ccc(C)nn2)Cc2nn(CC)cc21 (stereo not drawn) was tested. Which INHIBITION did it give?
Answer: Its INHIBITION is -3.19%.

Question: With COCC(=O)NC(Cc1cc(N(C)C)nc(C2CC2)n1)c1ccccc1 (stereo not drawn) as the compound, how does the INHIBITION read?
Answer: The INHIBITION was 7.93%.

Question: With CN(Cc1ccccn1)C(=O)C(c1ccccc1)N1CCSCC1 (stereo not drawn) as the compound, how does the INHIBITION read?
Answer: Its INHIBITION is 19.48%.

Question: Which INHIBITION does the source give for Cc1ncccc1C(=O)Nc1cccc(C[S+](C)[O-])c1C (stereo not drawn) here?
Answer: Its INHIBITION is 31.58%.

Question: For CCCc1nc(CN(CC)C(=O)c2onc3ccccc23)no1, which INHIBITION is on record?
Answer: Its INHIBITION is -12.7%.

Question: For CCc1nccn1C1CCCN(C(=O)c2csc(COC)n2)C1 (stereo not drawn), which INHIBITION is on record?
Answer: The INHIBITION was 24.15%.

Question: How did the INHIBITION turn out when Cc1nc(Nc2ccccn2)cc(N2CCN(S(C)(=O)=O)CC2)n1 was run?
Answer: Its INHIBITION is 18.99%.

Question: For Cc1ccsc1CNC1CCCN(Cc2noc(C3CC3)n2)C1 (stereo not drawn), which INHIBITION is on record?
Answer: The INHIBITION was 17.59%.

Question: With COc1ncc(CN2CCC3(CCNC(=O)CC3)CC2)cn1 as the compound, how does the INHIBITION read?
Answer: Its INHIBITION is 0.85%.

Question: For CC(Cn1cccn1)NCC(=O)NC1(C#N)CCCCC1 (stereo not drawn), which INHIBITION is on record?
Answer: The INHIBITION was 51.14%.

Question: Which INHIBITION does the source give for CCN(CCn1cccn1)Cc1nc(-c2ccc(F)cc2)oc1C here?
Answer: Its INHIBITION is -11.66%.

Question: Which INHIBITION does the source give for CCN(Cc1ccc(C#N)cc1F)C(=O)C(C)(C)C here?
Answer: The INHIBITION was 0.53%.

Question: For O=C(c1cccn1Cc1cccs1)N1CCC(C(=O)N2CCCC2)CC1, which INHIBITION is on record?
Answer: Its INHIBITION is 17.42%.

Question: CCN(Cc1ccncc1)CC1(O)CCN(C(=O)c2cnn(C)c2)C1 (stereo not drawn) was tested. Which INHIBITION did it give?
Answer: The INHIBITION was 52.82%.

Question: Which INHIBITION does the source give for Cc1ccc(CNC(=O)Cn2nc(-c3ccc(F)cc3)oc2=O)cc1F here?
Answer: The INHIBITION was 1.6%.

Question: With Cc1cc(CN(C)C(=O)NC2CCCC2)no1 as the compound, how does the INHIBITION read?
Answer: Its INHIBITION is 29.12%.

Question: With COC1CN(C(=O)NC2CCCC2)CCC(=O)N(C)c2ccccc21 (stereo not drawn) as the compound, how does the INHIBITION read?
Answer: Its INHIBITION is 15.96%.

Question: How did the INHIBITION turn out when Cc1c(C2CCOC(C)(C)C2)nc(N)c(C#N)c1-c1ccc(O)cc1 (stereo not drawn) was run?
Answer: The INHIBITION was -11.34%.

Question: With Cn1cc(CN2C[C@@H]3COC[C@]3(CNC(=O)c3ccsc3)C2)cn1 as the compound, how does the INHIBITION read?
Answer: Its INHIBITION is 9.79%.

Question: O=C(NCCc1ccccc1)NCC(O)c1cccs1 (stereo not drawn) was tested. Which INHIBITION did it give?
Answer: The INHIBITION was 1.48%.

Question: For COCCS(=O)(=O)c1ncc(CN(C)C)n1Cc1ccccc1, which INHIBITION is on record?
Answer: Its INHIBITION is 29.41%.

Question: How did the INHIBITION turn out when O=S(=O)(NC1=NCN(CCc2cccs2)CN1)c1ccccc1 was run?
Answer: The INHIBITION was 18.22%.

Question: For Cc1cc(C)n(C2CCCN(C(=O)Cc3ccc(C#N)cc3)C2)n1 (stereo not drawn), which INHIBITION is on record?
Answer: The INHIBITION was -11.34%.

Question: Cc1cccc(CN2C(=O)C[C@H]3[C@@H]2CCN3Cc2cccs2)n1 was tested. Which INHIBITION did it give?
Answer: Its INHIBITION is 63.06%.

Question: With COC1COC2(CCN(Cc3ccc4c(c3)OCO4)CC2)C1 (stereo not drawn) as the compound, how does the INHIBITION read?
Answer: Its INHIBITION is 22.16%.

Question: How did the INHIBITION turn out when CCOc1cccc(C(=O)Nc2ccn(CC)n2)c1 was run?
Answer: Its INHIBITION is 6.64%.

Question: For NC(=O)c1ccc(CNC(=O)Nc2cn[nH]c2)cc1, which INHIBITION is on record?
Answer: Its INHIBITION is 26.06%.

Question: With CCn1c(NCc2ccccn2)nc2c(C)nn(C)c2c1=O as the compound, how does the INHIBITION read?
Answer: The INHIBITION was 50.9%.

Question: Cc1nc(CN(C)C2CCCN(c3cccnn3)C2)no1 (stereo not drawn) was tested. Which INHIBITION did it give?
Answer: Its INHIBITION is 51.21%.

Question: Cc1nc(C)c(CNC(=O)N2CCc3ccccc3C2CO)s1 (stereo not drawn) was tested. Which INHIBITION did it give?
Answer: The INHIBITION was 5.98%.

Question: Which INHIBITION does the source give for O=C(NCC1CCC2(CCNCC2)O1)C1CC1 (stereo not drawn) here?
Answer: Its INHIBITION is 24.36%.

Question: How did the INHIBITION turn out when CCS(=O)(=O)N1CCC(Nc2c(F)cc(C#N)cc2F)CC1 was run?
Answer: The INHIBITION was 55.17%.

Question: With CCN1CCN(CC(O)c2ccc(F)cc2)CC1 (stereo not drawn) as the compound, how does the INHIBITION read?
Answer: Its INHIBITION is -5.15%.

Question: Which INHIBITION does the source give for OC1(CN2CCCC(Cn3cncn3)C2)CCCCC1 (stereo not drawn) here?
Answer: Its INHIBITION is 19.9%.

Question: How did the INHIBITION turn out when CN1CCN(S(=O)(=O)c2cccc(S(=O)(=O)C3CCS(=O)(=O)C3)c2)CC1 (stereo not drawn) was run?
Answer: The INHIBITION was 28.43%.

Question: CCCc1nccn1-c1ccc(C(C)O)cc1 (stereo not drawn) was tested. Which INHIBITION did it give?
Answer: Its INHIBITION is 10.23%.

Question: How did the INHIBITION turn out when CCCc1ccc2oc(C(=O)N3CCN(CCOC)CC3)c(C)c2c1 was run?
Answer: Its INHIBITION is -28.65%.

Question: CNC(=O)CN1CCOCC2(C1)CN(C(=O)C(C)C)CCO2 (stereo not drawn) was tested. Which INHIBITION did it give?
Answer: Its INHIBITION is -6.94%.

Question: How did the INHIBITION turn out when COC[C@@]12CCO[C@@H]1CCN(C(=O)Cc1ccccc1F)C2 was run?
Answer: Its INHIBITION is -26.85%.

Question: Which INHIBITION does the source give for Cc1cc(F)ccc1C(=O)N1C[C@@H]2COC[C@]2(COCC2CC2)C1 here?
Answer: The INHIBITION was 65.38%.

Question: Which INHIBITION does the source give for CC(NCc1cccc(COC2CCCC2)c1)c1cnn(C)c1 (stereo not drawn) here?
Answer: The INHIBITION was 12.83%.

Question: How did the INHIBITION turn out when Cc1nn(C)c(C)c1CN(C)S(=O)(=O)c1c(C)n[nH]c1C was run?
Answer: Its INHIBITION is 16.49%.

Question: How did the INHIBITION turn out when CN(CCO)CC1COCCN1C(=O)C1CCCCC1 (stereo not drawn) was run?
Answer: Its INHIBITION is -23.4%.

Question: How did the INHIBITION turn out when Cc1ccc(C(=O)N2CC(C(N)=O)O[C@H](C)C2)c(C)c1 (stereo partly drawn) was run?
Answer: The INHIBITION was -3.25%.

Question: COc1ccc(NC(=O)C(c2ccc(OC)cc2)N2CCOCC2)cc1 (stereo not drawn) was tested. Which INHIBITION did it give?
Answer: The INHIBITION was 27.22%.

Question: With OCC(CO)Nc1ccc2c(Cl)ccc(Cl)c2n1 as the compound, how does the INHIBITION read?
Answer: Its INHIBITION is 34.55%.

Question: With O=C(O)CCn1ccc(=O)c2cc(F)ccc21 as the compound, how does the INHIBITION read?
Answer: The INHIBITION was 55.73%.

Question: For O=C(C1CCCO1)N1CCc2ncnc(NC3CCC3)c2CC1 (stereo not drawn), which INHIBITION is on record?
Answer: The INHIBITION was 46.32%.

Question: With Cc1ccc(-c2cc(CNC(=O)NC3CCCCNC3=O)on2)cc1 (stereo not drawn) as the compound, how does the INHIBITION read?
Answer: The INHIBITION was 55.7%.

Question: For O=C1NCCN(CC2CCCCC2)C1CC(=O)N1CCc2n[nH]cc2C1 (stereo not drawn), which INHIBITION is on record?
Answer: The INHIBITION was 5.17%.

Question: Which INHIBITION does the source give for CCCn1nccc1NC(=O)CN1CCc2c(nc(C3CC3)n2C)C1 here?
Answer: Its INHIBITION is 49.6%.

Question: CCCc1nc(CN2CCN(C(C)c3nc(C4CC4)no3)CC2)no1 (stereo not drawn) was tested. Which INHIBITION did it give?
Answer: The INHIBITION was 50.18%.

Question: Which INHIBITION does the source give for Cn1ccnc1CN1CCC2(CC1)CN(c1cncnc1)C(=O)CO2 here?
Answer: The INHIBITION was 7.71%.

Question: With CCCN(C(=O)c1cc2c([nH]c1=O)CCCC2=O)C1CCCCC1 as the compound, how does the INHIBITION read?
Answer: Its INHIBITION is 22%.

Question: With CCC(CC)n1nc(C)cc1NC(=O)C1CCOC1 (stereo not drawn) as the compound, how does the INHIBITION read?
Answer: Its INHIBITION is -3.87%.

Question: With O=C(NC1CC1)c1cc(C2CCCN(Cc3ccccn3)C2)no1 (stereo not drawn) as the compound, how does the INHIBITION read?
Answer: The INHIBITION was -15.37%.

Question: How did the INHIBITION turn out when O=C(O)[C@@H]1CN(Cc2c[nH]c(CC3CCCC3)n2)C[C@H]1c1ccccn1 was run?
Answer: The INHIBITION was 50.86%.

Question: CN(Cc1ccc([S+](C)[O-])cc1)c1ccc(C(F)(F)F)cn1 (stereo not drawn) was tested. Which INHIBITION did it give?
Answer: The INHIBITION was 48.21%.

Question: Which INHIBITION does the source give for CCn1cc(NC(=O)C(C)n2ncc(Cl)c2C)c(C(=O)NC)n1 (stereo not drawn) here?
Answer: The INHIBITION was -28.77%.

Question: For O=C(N1CCCC1)N1CCCC2(CCN(c3ccsc3)C2=O)C1 (stereo not drawn), which INHIBITION is on record?
Answer: Its INHIBITION is 45.82%.

Question: With COc1cccc2ccc(CN3CCN(c4ncccn4)CC3)nc12 as the compound, how does the INHIBITION read?
Answer: The INHIBITION was 38.8%.

Question: With CC(C)(C)c1nnc(CSc2ccccn2)o1 as the compound, how does the INHIBITION read?
Answer: Its INHIBITION is 58.9%.

Question: For Cc1ccc(CN2CC[C@H]3CO[C@H](CN(C)Cc4ccco4)[C@H]3C2)s1, which INHIBITION is on record?
Answer: The INHIBITION was 59.03%.

Question: Which INHIBITION does the source give for Cc1nn(C)c(C)c1C(=O)N1CCN(C(=O)CCC2CCCCC2)CC1 here?
Answer: The INHIBITION was 21.97%.
